Assay outcomes as filed in PubChem.
SW480 rerep – DNA re-replication induction in SW480 cells; Potency, µM (series often up to 46.1 µM), without a hit: at the top dose re-replication activation, most hits filed as activators; SW480 DNA re-replication, Hoechst DNA content imaging, 48 h; actives 1.8% (n = 340,000); note: % of control where 0% means no effect; nearly all actives have a fitted effect of over 55% in size
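Cells (250 per well) received 23 nL compound or DMSO by pin tool and were kept 48 hr at 37 C, 5% CO2. Nuclei were then stained with Hoechst for 40 min and scanned for DNA content.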
RORgamma inh – inhibitors of mouse ROR gamma transcriptional activity | P51450 | Drosophila S2 Gal4-RORgamma UAS-luciferase reporter, 20 h | Potency, µM (top dose mostly 53.6 µM), without a hit: at the highest dose activity change, negative = inhibition, usual class: inhibitors | actives 5.4% (n = 310,000) | AID 2551; note: % is set by controls: 0 for no effect and ±100 for the full control effect; nearly all actives have a fitted effect of over 60% in size
Target sequence (P51450 whole entry, looked up, the tested form may be a part): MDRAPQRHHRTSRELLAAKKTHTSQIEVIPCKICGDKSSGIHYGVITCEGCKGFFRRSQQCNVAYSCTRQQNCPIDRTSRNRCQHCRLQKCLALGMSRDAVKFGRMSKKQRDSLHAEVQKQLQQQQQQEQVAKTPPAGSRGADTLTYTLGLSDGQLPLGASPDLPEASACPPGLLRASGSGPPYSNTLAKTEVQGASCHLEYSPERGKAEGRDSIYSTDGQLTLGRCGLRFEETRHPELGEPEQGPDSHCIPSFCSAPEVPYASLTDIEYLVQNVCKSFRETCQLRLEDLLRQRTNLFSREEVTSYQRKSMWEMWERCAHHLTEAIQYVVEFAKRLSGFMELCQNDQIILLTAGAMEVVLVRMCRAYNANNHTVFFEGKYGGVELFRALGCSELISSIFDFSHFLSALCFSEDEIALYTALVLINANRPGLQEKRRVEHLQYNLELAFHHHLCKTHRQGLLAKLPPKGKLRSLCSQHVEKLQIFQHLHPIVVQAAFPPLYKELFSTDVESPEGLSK
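Stably transfected Drosophila Schneider cells are the test system, with ROR gamma fused to Gal4 and luciferase under UAS control; luminescence is read after 20 hr of 700 uM copper sulfate induction at ambient temperature.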
KB-V1 MDR tox – kills drug-selected multidrug resistant KB-V1 cells; KB-V1 MDR cells viability, CellTiter-Glo, 72 h; Potency, µM (highest dose often 46.1 µM), most hits filed as cytotoxic; actives 3.4% (n = 400,000); AID 1347076; note: % is set by controls: 0 for no effect and ±100 for the full control effect; nearly all actives have a fitted effect of over 60% in size
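Readout: CellTiter-Glo luminescence, 10 min after addition. Cells: KB-V1 MDR subline, 72 h at 37 degrees C with compound. Analysis: corrected, normalized data fitted to concentration-effect curves.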
MCF10A rereplic – DNA re-replication induction in MCF 10a cells. actives 2.9% (n = 350,000). MCF 10A DNA re-replication, Hoechst nuclear intensity, 48 h. Potency, µM (titrated, usually from 46.1 µM), for the others: at the highest dose activity, positive = re-replication, most hits filed as activators; note: % of control where 0% means no effect; nearly all actives have a fitted effect of over 50% in size
VP16 counter – counter-screen for ROR gamma inhibitors: Gal4-VP16 reporter; actives 3.5% (n = 310,000); Drosophila S2 Gal4-VP16 UAS-luciferase, luminescence, 20 h; Potency, µM (titrated, usually from 53.6 µM), without a hit: top-dose activity, negative = inhibition, most hits filed as inhibitors; AID 2546;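 note: Gal4-VP16 expression switched on by copper sulfate through the metallothionein promoter; % is set by controls: 0 for no effect and ±100 for the full control effect; nearly all actives have a fitted effect of over 50% in size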
KB-3-1 cytotox – KB-3-1 parental cell cytotoxicity | KB-3-1 viability, CellTiter-Glo ATP luminescence, 72 h | Potency, µM (titrated, usually from 46.1 µM), hits mostly cytotoxic | actives 1.4% (n = 400,000); note: % is set by controls: 0 for no effect and ±100 for the full control effect; nearly all actives have a fitted effect of over 60% in size
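Cytotoxicity in the drug-sensitive parental line KB-3-1 was scored as loss of CellTiter-Glo luminescence following 72 h incubation with compound. Values come from curve fitting of normalized concentration-response data.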
* = called active by the depositor; i = inactive; ? = inconclusive; / = no result shown; [ ] = remark or other dose. Rows were chosen to be rich in hits. Some 10% of all compounds tested hit in one or more screens of this group. Calls come from the whole dose curve; as a rule, active = well fitted curve in the direction sought with a large enough effect; inconclusive = small, poorly fitted or top-dose-only effect, or another doubt; inactive = no such curve, though single readings can be large; an effect the other way counts as inactive or inconclusive. Potency is the fitted concentration of half-maximal effect.

SMILES	SW480 rerep	RORgamma inh	KB-V1 MDR tox	MCF10A rereplic	VP16 counter	KB-3-1 cytotox
Cc1nn(C)c2c1c(C(F)(F)F)cc(=O)n2C(C)C(=O)NCCc1ccc(Cl)cc1 (stereo not drawn)	/	/	i	/	/	i
COc1cccc(C(C)=C2SC(=S)NC2=O)c1	-3.4%	/	20.6µM*	4.5%	/	i
CCCN1CCN(CC2=C(C(=O)OCC)C(c3cccc(OC)c3OC)NC(=O)N2)CC1 (stereo not drawn)	/	/	i	/	/	i
CSc1cccc(NC(=O)CN2C(=O)c3ccccc3S2(=O)=O)c1	-2.6%	-27.3%	i	10.8%	12.6µM*	i
CCc1ccccc1NC(=O)CN1CCN(CC(=O)Nc2ccc3c(c2)OC2(CCCCC2)O3)CC1	8.2µM*	/	i	6.51µM*	/	?
O=Cc1cc2c(cc1[B-](F)(F)F)OCO2	16.4µM*	/	i	-52.3%	/	i
CCCCNC(=S)NNC(=O)c1cc(-c2ccncc2)nc2ccccc12	0.4%	11.2µM*	?	1.8%	-18.7%	?
COc1ccc(C2=NOC(C(=O)NCc3ccco3)C2)cc1 (stereo not drawn)	18.4µM*	-44.3%	7.31µM*	6.51µM*	14.8%	13µM*
Cc1cccnc1NC(=S)Nc1ccc(Br)cc1Cl	0.1%	2.51µM*	i	5.4%	7.08µM*	i
O=C(CNC(=O)c1ccccc1F)OCc1nc2ccc(Cl)cc2n1CCO	-0.3%	/	i	0.7%	/	i
COc1oc(=O)c2cc(N)ccc2c1Cl	/	7.94µM*	/	/	14.1µM*	/
CCCN(CCC)C(=O)c1c[nH]c2ccc(S(=O)(=O)N(C)c3ccc(Cl)cc3)cc2c1=O	/	/	?	/	/	i
Cc1cccc(NC(=S)N2CCN(c3cc(C)ccc3C)CC2)c1	-2.6%	3.98µM*	?	3.3%	5.62µM*	i
Cc1ccc2nc(-c3ccc(NS(C)(=O)=O)cc3)cc(-c3ccccc3)c2c1	28.9%	?	i	?	22.4µM*	i
C=CCSC(=C(C#N)C#N)c1cc2c([nH]1)CCCC2	?	?	?	?	?	18.4µM*
CCCCCN(C(=O)CCC(=O)OCCOc1cccc(C)c1)c1c(N)n(CCCC)c(=O)[nH]c1=O	12.1%	/	?	4.2%	/	i
O=C(c1ccccc1)c1ccc2n1CC[C@H]2C(=O)O	-4.8%[20.6 µM]	9.5%[2.98 µM]	/	-0.9%[20.6 µM]	15.0%[17 µM]	/
O=C(c1cccn1-c1nnc(N2CCCC2)s1)N1CCN(c2ccccc2)CC1	/	/	i	/	/	i
COc1cccc(CNC(=O)c2cc3c(s2)-c2c(C)cccc2OC3)c1	/	/	i	/	/	i
COc1ccc(NCc2nnc(SCC(=O)Nc3nc(-c4ccccc4)cs3)n2-c2ccccc2)cc1	?	8.0%	i	10.3µM*	5.01µM*	13µM*
COCCN(CC(=O)Nc1cccc(C)c1C)C(=O)C1(c2ccccc2)CC1	0.2%	/	18.4µM*	-0.8%	/	i
Cc1ccc(C)c(Cn2c3ccccc3c3cnn(CC(=O)NC(C)c4ccccc4)c(=O)c32)c1 (stereo not drawn)	/	/	i	/	/	i
Cc1nc2ccccn2c1C(=O)Nc1ccc2c(c1)OCCO2	1.9%	?	i	1.0%	-11.5%	?
CCCc1c(NC(=O)Nc2ccc(Cl)cc2Cl)cnn1-c1ccccc1	14.6µM*	-22.4%	?	?	-0.4%	?
Cc1ccc(CCNC(=O)c2sc3nc4n(c(=O)c3c2C)CCCC4)cc1	/	/	i	/	/	i
SMILES	SW480 rerep	RORgamma inh	KB-V1 MDR tox	MCF10A rereplic	VP16 counter	KB-3-1 cytotox
COc1ccc(N(Cc2cccs2)C(=O)c2ccc(Br)o2)cc1	/	/	i	/	/	i
CCC(=O)c1c[nH]c(C(=O)NCCCN2CCOCC2)c1	-3.8%	-8.8%	?	-2.5%	10.8%	i
Cc1ccc2nc(/C(C#N)=C/c3ccc(O)c(O)c3)[nH]c2c1	23.1µM*	/	i	?	/	?
CC(C)NC(=O)CCC(=O)N1Cc2ccccc2Oc2ncccc21	/	/	?	/	/	i
O=C(C=Cc1ccccn1)c1ccccc1	?	/	i	3.26µM*	/	?
CCOC(=O)/C(=N/Nc1ccccc1)c1csc(Nc2ccccc2)n1	?	-40.8%	?	?	-21.5%	i
Cn1c(NCc2ccccc2)nc2cc(-c3ccccc3)sc2c1=O	/	/	i	/	/	i
COc1ccccc1C(=O)Nc1nnc(CCc2ccccc2)s1	6.51µM*	21.1%	?	?	-17.3%	11.6µM*
Cc1oc(C(C)(C)C)cc1C(=O)NCc1ccc2c(c1)OCO2	-2.6%	?	i	-0.1%	?	?
COc1ccc(/C=N/NC(=O)CCn2cnc(-c3ccccc3)c2-c2ccccc2)cc1	3.26µM*	?	i	1.64µM*	-20.5%	5.17µM*
Cc1ccc2nc(/C(C#N)=C/c3ccccc3C(=O)O)[nH]c2c1	7.6%	-7.2%	i	?	-10.6%	i
O=C(/C=C/c1cccs1)c1ccc(NC(=O)c2ccccc2F)cc1	-24.8%	15.4%	?	-2.2%	0.3%	i
CCOc1ccccc1NC(=S)NC(=O)C1CC1	3.0%	?	i	-0.5%	0.708µM*	i
O=C(NCCC1=CCCCC1)C(=O)NCC1OCCCN1S(=O)(=O)c1ccccc1 (stereo not drawn)	-2.2%	17.1%	9.2µM*	-2.1%	-17.2%	i
